PubChem BioAssay (NCI)
Several values for one entry are separate records, joined by “and”; a condition that tells them apart may be missing. Equal values may be shown once. This is part of a sample that, as a whole, favours compounds with a hit. Of some 83,000 tested, about 20% had one in any assay.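 Assay: single dose, 48 h. Readout: percent growth (0 = no net growth; negative = cell death). Active: <10.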 Some structures have more than one record in an assay (separate samples or runs), and their calls can disagree. Activity calls are given as the source filed them.

Experiments:
Assay in all cases: NCI-60 one-dose screen, 48 h (100 = growth as untreated, 0 = no growth, -100 = all killed)
Conditions in all cases: 10 µM unless noted
DU-145 prostate = tested on: DU-145 prostate
K-562 leukemia = tested on: K-562 leukemia
MALME-3M melanoma = tested on: MALME-3M melanoma
MDA-MB-231 breast = tested on: MDA-MB-231 breast
RXF 393 renal = tested on: RXF 393 renal
SF-268 CNS = tested on: SF-268 CNS
SF-295 CNS = tested on: SF-295 CNS
SF-539 CNS = tested on: SF-539 CNS
UACC-257 melanoma = tested on: UACC-257 melanoma
M14 melanoma = tested on: M14 melanoma

CCN(CC)CCOc1ccc(/C=N/Nc2nc3c([nH]2)c(=O)n(C)c(=O)n3C)cc1
growth (DU-145 prostate): 115% (inactive) and 108% (inactive) | growth (K-562 leukemia): 109% (inactive) and 103% (inactive) | growth (MALME-3M melanoma): 96.6% (inactive) and 82.1% (inactive) | growth (MDA-MB-231 breast): 103% (inactive) and 87.4% (inactive) | growth (RXF 393 renal): 114% (inactive) and 122% (inactive) | growth (SF-268 CNS): 111% (inactive) and 102% (inactive) | growth (SF-295 CNS): 113% (inactive) and 98.7% (inactive) | growth (SF-539 CNS): 97.2% (inactive) and 95.5% (inactive) | growth (UACC-257 melanoma): 102% (inactive) and 108% (inactive) | growth (M14 melanoma): 96.7% (inactive) and 97.6% (inactive)

O[C@H](c1cc(C(F)(F)F)nc2c(C(F)(F)F)cccc12)[C@@H]1CCCCN1
growth (DU-145 prostate): 67% (inactive) and 70.2% (inactive) | growth (K-562 leukemia): 8.6% (active) and 11.9% (inactive) | growth (MALME-3M melanoma): 89.6% (inactive) and 82.2% (inactive) | growth (MDA-MB-231 breast): 15.1% (inactive) and 17.7% (inactive) | growth (RXF 393 renal): 44% (inactive) and 43.3% (inactive) | growth (SF-268 CNS): 57.9% (inactive) and 56.6% (inactive) | growth (SF-295 CNS): 93.6% (inactive) | growth (SF-539 CNS): 81.1% (inactive) and 75.6% (inactive) | growth (UACC-257 melanoma): 58.1% (inactive) and 75.4% (inactive) | growth (M14 melanoma): 67.2% (inactive) and 71.8% (inactive)

N/C(=N\N=C\c1ccc2c(c1)OCO2)N/N=C\c1ccc2c(c1)OCO2
growth (DU-145 prostate): 110% (inactive) and 83.9% (inactive) | growth (K-562 leukemia): 90.1% (inactive) | growth (MALME-3M melanoma): 92.7% (inactive) | growth (MDA-MB-231 breast): 107% (inactive) and 90.4% (inactive) | growth (RXF 393 renal): 110% (inactive) | growth (SF-268 CNS): 101% (inactive) and 76.2% (inactive) | growth (SF-295 CNS): 114% (inactive) and 121% (inactive) | growth (SF-539 CNS): 109% (inactive) and 113% (inactive) | growth (UACC-257 melanoma): 110% (inactive) and 97% (inactive) | growth (M14 melanoma): 100% (inactive) and 59.7% (inactive)

CC(C)(C)c1ccc(O)c(CNC2CCCCC2)c1
growth (DU-145 prostate): 130% (inactive) and 108% (inactive) | growth (K-562 leukemia): 48.7% (inactive) and 75.4% (inactive) | growth (MALME-3M melanoma): 115% (inactive) and 97.9% (inactive) | growth (MDA-MB-231 breast): 101% (inactive) and 97.2% (inactive) | growth (RXF 393 renal): 96.5% (inactive) and 59.5% (inactive) | growth (SF-268 CNS): 114% (inactive) and 96.8% (inactive) | growth (SF-295 CNS): 104% (inactive) | growth (SF-539 CNS): 114% (inactive) and 95.6% (inactive) | growth (UACC-257 melanoma): 108% (inactive) and 95.2% (inactive) | growth (M14 melanoma): 87.1% (inactive) and 101% (inactive)

Cc1ccc(S(=O)(=O)NCN2C(=O)c3ccccc3C2=O)cc1
growth (DU-145 prostate): 125% (inactive) | growth (K-562 leukemia): 106% (inactive) | growth (MALME-3M melanoma): 133% (inactive) | growth (MDA-MB-231 breast): 117% (inactive) | growth (RXF 393 renal): 121% (inactive) | growth (SF-268 CNS): 106% (inactive) | growth (SF-295 CNS): 100% (inactive) | growth (SF-539 CNS): 112% (inactive) | growth (UACC-257 melanoma): 104% (inactive) | growth (M14 melanoma): 109% (inactive)

OC1CCC(Oc2cccc3cnc(Nc4ccc5nc[nH]c5c4)nc23)CC1 (stereo unspecified)
growth (DU-145 prostate): 13.2% (inactive) and 48% (inactive) | growth (K-562 leukemia): 9.4% (active) and 54% (inactive) | growth (MALME-3M melanoma): -8.81% (active) and 86.7% (inactive) | growth (MDA-MB-231 breast): 2.87% (active) and 44.5% (inactive) | growth (RXF 393 renal): -16.8% (active) and 23% (inactive) | growth (SF-268 CNS): 1.49% (active) and 45.4% (inactive) | growth (SF-295 CNS): 13.1% (inactive) and 62.2% (inactive) | growth (SF-539 CNS): -34.1% (active) and 32% (inactive) | growth (UACC-257 melanoma): -24.7% (active) and 44.8% (inactive) | growth (M14 melanoma): -9.41% (active) and 49.1% (inactive)

COc1cc2c(c(OC)c1OC)-c1ccc(OC)c(=O)cc1[C@@H](NC(C)=O)CC2
growth (DU-145 prostate): -26.3% (active) and 0.564% (active) and -28.6% (active) | growth (K-562 leukemia): 9.04% (active) and 10.4% (inactive) and -25.7% (active) | growth (MALME-3M melanoma): 45.1% (inactive) and 43.1% (inactive) and 39% (inactive) | growth (MDA-MB-231 breast): 16.3% (inactive) and -21.5% (active) and -9.65% (active) | growth (RXF 393 renal): 34% (inactive) and 33.7% (inactive) and 15.3% (inactive) | growth (SF-268 CNS): 33.5% (inactive) and 27.5% (inactive) and 35.1% (inactive) | growth (SF-295 CNS): 2.25% (active) and 12.5% (inactive) and 7.89% (active) | growth (SF-539 CNS): -9.65% (active) and -24.7% (active) and -10.6% (active) | growth (UACC-257 melanoma): 76.9% (inactive) and 66.3% (inactive) and 24.9% (inactive) | growth (M14 melanoma): 2.32% (active) and -7.49% (active) and 1.7% (active)

NC(=S)NN=C1CCC(C2CCCCC2)CC1 (stereo unspecified)
growth (DU-145 prostate): 96.7% (inactive) and 103% (inactive) | growth (K-562 leukemia): 89.9% (inactive) and 89.5% (inactive) | growth (MALME-3M melanoma): 90.6% (inactive) | growth (MDA-MB-231 breast): 94.6% (inactive) and 93.6% (inactive) | growth (RXF 393 renal): 92.3% (inactive) and 92.9% (inactive) | growth (SF-268 CNS): 89.9% (inactive) and 102% (inactive) | growth (SF-295 CNS): 93% (inactive) and 87.7% (inactive) | growth (SF-539 CNS): 97.1% (inactive) and 82.8% (inactive) | growth (UACC-257 melanoma): 66.4% (inactive) and 66.9% (inactive) | growth (M14 melanoma): 92.2% (inactive) and 85% (inactive)

COc1ccccc1C(C)=O
growth (DU-145 prostate): 107% (inactive) and 113% (inactive) | growth (K-562 leukemia): 84.9% (inactive) and 106% (inactive) | growth (MALME-3M melanoma): 114% (inactive) and 107% (inactive) | growth (MDA-MB-231 breast): 104% (inactive) and 117% (inactive) | growth (RXF 393 renal): 99.3% (inactive) and 121% (inactive) | growth (SF-268 CNS): 92.7% (inactive) and 107% (inactive) | growth (SF-295 CNS): 106% (inactive) | growth (SF-539 CNS): 105% (inactive) and 107% (inactive) | growth (UACC-257 melanoma): 107% (inactive) and 110% (inactive) | growth (M14 melanoma): 105% (inactive) and 95.7% (inactive)

O=C(/C=C/c1ccccn1)c1ccccc1O
growth (DU-145 prostate): 76.4% (inactive) and 71% (inactive) | growth (MALME-3M melanoma): 70.1% (inactive) and 107% (inactive) | growth (MDA-MB-231 breast): 70.4% (inactive) and 95.9% (inactive) | growth (RXF 393 renal): 31.8% (inactive) and 56.4% (inactive) | growth (SF-268 CNS): 72.4% (inactive) and 61.6% (inactive) | growth (SF-295 CNS): 68.9% (inactive) and 91.6% (inactive) | growth (SF-539 CNS): 42.1% (inactive) and 80.9% (inactive) | growth (UACC-257 melanoma): 49.9% (inactive) and 84.9% (inactive) | growth (M14 melanoma): 72.5% (inactive) and 82.3% (inactive)

c1ccc(N(c2ccccc2)c2ccccc2)cc1
growth (DU-145 prostate): 113% (inactive) | growth (MALME-3M melanoma): 93.8% (inactive) | growth (MDA-MB-231 breast): 120% (inactive) | growth (RXF 393 renal): 122% (inactive) | growth (SF-268 CNS): 106% (inactive) | growth (SF-295 CNS): 92% (inactive) | growth (SF-539 CNS): 104% (inactive) | growth (UACC-257 melanoma): 104% (inactive) | growth (M14 melanoma): 100% (inactive)

OC(CSc1ccccc1)CN1CCN(c2cccc(Cl)c2)CC1 (stereo unspecified)
growth (DU-145 prostate): 116% (inactive) and 105% (inactive) | growth (K-562 leukemia): 84% (inactive) and 97% (inactive) | growth (MDA-MB-231 breast): 96.6% (inactive) and 96.3% (inactive) | growth (RXF 393 renal): 106% (inactive) and 93.8% (inactive) | growth (SF-268 CNS): 100% (inactive) and 99.1% (inactive) | growth (SF-295 CNS): 110% (inactive) and 105% (inactive) | growth (SF-539 CNS): 113% (inactive) and 105% (inactive) | growth (UACC-257 melanoma): 93.6% (inactive) and 95% (inactive) | growth (M14 melanoma): 100% (inactive) and 93.8% (inactive)

Nc1ccn(C2OC(CO)C(O)C2O)c(=O)n1 (stereo unspecified)
growth (DU-145 prostate): 24% (inactive) and 12.2% (inactive) and 114% (inactive) | growth (MDA-MB-231 breast): 110% (inactive) [middle of 4 runs] | growth (RXF 393 renal): 90.6% (inactive) and 33.4% (inactive) and 134% (inactive) | growth (SF-268 CNS): 35.8% (inactive) and 41.2% (inactive) and 104% (inactive)

O=C(Nc1ccc(Br)cc1)c1cc(Br)ccc1O
growth (DU-145 prostate): 19.9% (inactive) and 8.81% (active) | growth (K-562 leukemia): 9.25% (active) and -22.8% (active) | growth (MALME-3M melanoma): -31.4% (active) and -27.8% (active) | growth (MDA-MB-231 breast): -36.1% (active) and -21.9% (active) | growth (RXF 393 renal): 2.31% (active) and 38.3% (inactive) | growth (SF-268 CNS): 9.39% (active) and 9.12% (active) | growth (SF-295 CNS): -22.6% (active) and -16.5% (active) | growth (SF-539 CNS): 18.3% (inactive) and -1.29% (active) | growth (UACC-257 melanoma): 14% (inactive) and 8.51% (active) | growth (M14 melanoma): 8.56% (active) and 8.13% (active)
